# Screening results from PubChem BioAssay.
# RN4220 kill: kills Staphylococcus aureus RN4220; 330,000 compounds, 0.33% hits; S. aureus RN4220 growth, OD600, 16 h; AID 1259311; inhibition, % (test concentration not listed); in the data active means inhibition above about 85%;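 further: plate controls were untreated cells for no effect and reference antibiotic for full effect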
# Sa ugtP lethal: growth inhibition of S. aureus ugtP deletion strain | AID 1259309 | 330,000 compounds, 0.54% hits | growth inhibition, % (no concentration beside the values) | S. aureus RN4220 ugtP deletion, OD600 growth, 16 h; in the data active means growth inhibition above about 68%;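 further: plate controls were untreated wells for no effect and antibiotic for full effect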
# PriA SSB inh: inhibitors of Klebsiella pneumoniae PriA binding to SSB C-terminal tail | AlphaScreen SSBct-PriA binding, biotinylated peptide | inhibition, % at 33 µM | 430,000 compounds, 0.6% hits; in the data active means inhibition mostly above about 37%, no sharp cut-off; inactive means mostly below about 20%;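 further: plate controls were negative control peptide for no effect and reference peptide for full effect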
# Mtb hypoxia rep: reduces hypoxia-regulated biosensor signal in M. tuberculosis; M. tuberculosis hypoxia-regulated fluorescent reporter, fluorescence; fluorescence inhibition, % (test concentration not listed); 300,000 compounds, 0.1% hits; AID 1159583; in the data active means fluorescence inhibition mostly above about 23%, no sharp cut-off; inactive means mostly below about 17%
# * = called active by the depositor; · = no result shown; ! = not confirmed by another sample. Only some compounds are listed: those with a hit (about 1.1% of all), similar ones and a draw of the others.
SMILES,RN4220 kill,Sa ugtP lethal,PriA SSB inh,Mtb hypoxia rep
O=C(O)CCN1C(=O)/C(=C/c2ccccc2[N+](=O)[O-])SC1=S,·,·,6,·
COc1ccc(-c2c(-c3cc(OC)cc(OC)c3)sc3ccc(OC)cc23)cc1,-9,92*,-3,9
O=C(OCC(=O)c1c[nH]c2ccccc12)c1ccc([N+](=O)[O-])s1,85,101*,0,14
CN(C)CCCN(C(=O)c1cc(-c2cccs2)nc2ccccc12)c1nc2c(F)cccc2s1,-5,-24,52*!,-5
Clc1ccc(N=c2ssnc2Cl)nc1,26,95*,-2,7
CC(C)Cn1[nH]c2c3c(ccc2c1=O)C(=O)c1ccccc1C3=O,89*,85*,7,-3
CCOC(=O)CSc1cccc2cccnc12,1,1,99*,·
COc1cc(C(=O)NN=C(c2ccccc2)c2ccccn2)cc(OC)c1OC,5,-12,-5,-8
CC(=O)N(C(C)=O)c1c(C#N)c(C)n(-c2ccccc2)c1C(=O)c1ccccc1,2,10,85*,·
CCOc1ccc(CCNC(=O)c2ccc(CS(=O)Cc3ccccc3Cl)o2)cc1 (configuration not stated),-3,14,-3,10
Cc1ccc(OCc2ccc(-c3nc(C#N)c(NCCCn4ccnc4)o3)o2)cc1,·,·,60*!,·
C=CC(=O)Nc1cccc(Oc2ccnc(Nc3ccc(N4CCN(C)CC4)cc3)n2)c1,·,·,61*,·
COc1ccccc1N=NC1=C(O)CC(C)(C)CC1=O,5,-8,-10,13
Cc1cc(=O)[nH]c2cc(O)ccc12,2,3,1,13
O=C(NC[C@H](O)c1csc2ccccc12)C(=O)Nc1ccc(OC(F)(F)F)cc1,·,·,-14,·
O=C(CCN1CCc2ccccc21)c1ccc2c(c1)OCCO2,10,2,48*,2
CCOc1ccc2oc(C(=O)OCC(=O)N3C(C)CCCC3C)c(C)c2c1 (configuration not stated),6,4,2,25*
O=C1OC(=O)c2c(Oc3ccccc3)cc3c4c(c(Oc5ccccc5)cc1c24)C(=O)OC3=O,·,·,-16,·
CC(C)(C)CC(=O)NC(=S)Nc1ccccc1C(F)(F)F,5,93*,-8,-5
COc1ccccc1C(=O)NNC1=C(C(=O)C(F)(F)F)CCC1,101*,99*,9,-3
NC(=Nc1ccccc1)C(Cl)(Cl)Cl,·,·,-5,·
O=c1c2ccccc2c(CNS(=O)(=O)Cc2ccc(F)cc2)nn1CCN1CCCC1,·,·,1,·
Cc1cccc2sc(OC3CCN(C(=O)c4ccc(=O)[nH]c4)CC3)nc12,·,·,-1,·
C=CCn1ccn(-c2ccc(OC)c(Cl)c2)c(=O)c1=O,·,·,4,·
COc1cc(OC)cc(-c2sc3ccc(OC)cc3c2-c2ccc(O)cc2)c1,99*,100*,-9,7
SMILES,RN4220 kill,Sa ugtP lethal,PriA SSB inh,Mtb hypoxia rep
Cc1c(CCOC(=O)C2C3CC4CC(C3)CC2C4)sc[n+]1CC(=O)c1ccc(Br)cc1 (configuration not stated),92*!,-14,19,13
CC(c1ccccc1)N1C(=O)NC(NC(=O)c2cccnc2)(C(F)(F)F)C1=O (configuration not stated),4,-3,48*,2
O=C(/C=C/c1ccc(S(=O)(=O)N2CCOCC2)cc1)NCCc1ccc(C(F)(F)F)cc1,-1,3,-7,25*
C[C@H](NC(=O)c1ccco1)C(=O)Nc1nnc(SCc2ccccc2)s1,3,0,-5,7
O=C1CC(C(F)(F)F)=NN1c1ccccc1,·,·,35*,·
CCN(CC)CCN(C(=O)c1ccc(OC)c(OC)c1)c1nc2ccc(F)cc2s1,·,·,2,·
CCCOc1ccc(-c2nc(C#N)c(N3CCCC3)o2)cc1,·,·,61,·
C=CCNC(=S)Nc1sc2c(c1C(=O)OCC)CC(C(C)C)OC2 (configuration not stated),22,16,60*,5
O=[N+]([O-])c1ccc(-[n+]2nc(-c3ccccc3)nn2-c2ccc(I)cc2)cc1,·,·,155*,·
COCC(=O)N1CCC2(CC1)NC(=O)N(Cc1ccc(Cl)cc1)C2=O,·,·,-4,·
COCCN1CCCc2ccc(NS(=O)(=O)c3ccc(F)cc3)cc21,·,·,20,·
O=S1(=O)C=CC(Nc2ccccc2F)C1 (configuration not stated),·,·,-1,·
Cc1csc(NC(=O)CSc2c(C)cnc3c2c(=O)n(C)c(=O)n3C)n1,·,·,-15,·
Cc1ccc(NC(=O)c2ccc(Nc3c([N+](=O)[O-])cc([N+](=O)[O-])cc3[N+](=O)[O-])cc2)cc1,62,49,-3,46*
COCCN=c1scc(-c2ccccc2)n1N=Cc1c[nH]c2ccccc12,-15,17,51*,-1
COc1ccc(-c2cn3cccnc3n2)cc1NC(=O)c1c(F)cccc1Cl,·,·,-6,·
O=[N+]([O-])c1cccnc1Sc1ncccc1O,·,·,35,·
c1ccc(Nc2nc(-c3ccccn3)cs2)cc1,7,-8,37,0
NC1=C(Cl)C(=O)c2ccc(S(N)(=O)=O)cc2C1=O,99*,98*,-3,·
N#Cc1ccc(NCC(=O)N2CCN(S(=O)(=O)c3ccccc3)CC2)cc1,2,1,-8,43*
Cc1nc(-c2ccc(S(=O)(=O)NCC(C)(O)c3cc4ccccc4s3)cc2)co1 (configuration not stated),·,·,4,·
O=C(NNC1=C(C(=O)C(F)(F)F)CCC1)c1ccc(Br)cc1,101*,100*,8,7
Clc1ccc(C(Cn2ccnc2)OCc2csc3c(Cl)cccc23)c(Cl)c1 (configuration not stated),99*,96*,16,8
C#CCn1c(=NC(=O)c2ccnn2C)sc2c(C)cc(C)cc21,·,·,-12,·
Cc1noc(C)c1CCC(=O)N1CC(S(=O)(=O)CC(C)C)C1,·,·,-24,·
SMILES,RN4220 kill,Sa ugtP lethal,PriA SSB inh,Mtb hypoxia rep
Cn1ccc(C(=O)Nc2nnc(-c3ccno3)o2)n1,·,·,16,·
CCCCN(CCCC)S(=O)(=O)c1ccc(C(=O)Nc2nnc(CSC)o2)cc1,112*,99*,3,·
CCOc1ccc2nc(N(CCN(C)C)C(=O)c3ccc4c(c3)CCCC4)sc2c1,-4,-25,55*!,5
O=C(NCC1(Sc2ccccc2)CCOCC1)c1ccc(Br)o1,·,·,2,·
C=C(C)CN1CCN(C(=O)CCCN(C)S(=O)(=O)c2ccc3c(c2)C(=O)c2ccccc2C3=O)CC1,·,·,-27,·
O=c1cc(CN2CCN(Cc3ccccc3)CC2)occ1OCc1c(F)cccc1Cl,·,·,10,·
CCCc1sc(NN=Cc2ccccn2)nc1-c1ccc(F)cc1,5,-33,41*,-4
CCc1ccc(OCC(=O)Nc2cccc3c2CCCC3)cc1,25,99*,51*,6
Oc1c(C(c2ccc(Cl)cc2)N2CCCC2)cc(Cl)c2cccnc12 (configuration not stated),100*,100*,22,3
COc1cc(C)c(C)cc1S(=O)(=O)NCC(=O)N1CCO[C@H](c2ccccc2)C1,·,·,5,·
CCCCCc1cc(=O)oc2c(C(CCN3CCN(c4ccccc4)CC3)c3ccc(N(C)C)cc3)c(OC)cc(OC)c12 (configuration not stated),8,3,2,-2
CC(=O)OCC1=C(C(=O)O)N2C(=O)[C@@H](NC(=O)Cc3ccccc3)[C@H]2SC1,·,·,-2,·
O=C(Oc1c(CN2CCOCC2)cc(Cl)c2cccnc12)c1ccccc1Br,6,2,5,2
O=c1oc2ccccc2nc1/C=C(\O)c1ccccc1,5,-3,-7,46*
